Rows were chosen to be rich in hits. Some 1.8% of all compounds tested hit in one or more screens of this group.
Six1-Eya2 inh: blocks human Six1 binding to Eya2; Q15475+O00167; AlphaScreen GST-Six1/His-Eya2 binding, biochemical; active compounds read low; activity change, % (concentration not given with the values); hit rate 0.56% among 360,000; AID 651725
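Compounds are tested against tagged Six1 and Eya2 proteins bridged by glutathione donor and nickel acceptor beads; after a one-hour incubation at 37 °C without light, AlphaScreen emission is recorded.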
Akt phos inh: Akt phosphorylation inhibition; Neuro2A IGF-stimulated pAkt S473 HTRF, 20 min; active compounds read low; activity change, % for hits at 50 µM; hit rate 0.32% among 360,000; AID 651550; in the data active = activity change below about -80%; inconclusive = mostly about -51% to -80%
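Single-point screen (50 µM final compound) in Neuro2A cells stimulated 20 min with 6 nM IGF at 37 deg C. After lysis, Ser473-phosphorylated Akt read by HTRF (ex 330 nm, em 615/665 nm) as the 665/615 ratio.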
PI4K2A block: blocks human PI4K2A kinase activity | Q9BTU6 | purified PI4K2A, ADP-Glo luminescence, 1 h; active compounds read low | activity change, negative = inhibition, % at 76.9 µM | hit rate 0.13% among 420,000 | AID 1346378; in the data active = activity change below about -50%; inconclusive = mostly about -30% to -49%;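 note: -100% = wells without enzyme as full effect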
Target sequence (Q9BTU6 whole entry, looked up): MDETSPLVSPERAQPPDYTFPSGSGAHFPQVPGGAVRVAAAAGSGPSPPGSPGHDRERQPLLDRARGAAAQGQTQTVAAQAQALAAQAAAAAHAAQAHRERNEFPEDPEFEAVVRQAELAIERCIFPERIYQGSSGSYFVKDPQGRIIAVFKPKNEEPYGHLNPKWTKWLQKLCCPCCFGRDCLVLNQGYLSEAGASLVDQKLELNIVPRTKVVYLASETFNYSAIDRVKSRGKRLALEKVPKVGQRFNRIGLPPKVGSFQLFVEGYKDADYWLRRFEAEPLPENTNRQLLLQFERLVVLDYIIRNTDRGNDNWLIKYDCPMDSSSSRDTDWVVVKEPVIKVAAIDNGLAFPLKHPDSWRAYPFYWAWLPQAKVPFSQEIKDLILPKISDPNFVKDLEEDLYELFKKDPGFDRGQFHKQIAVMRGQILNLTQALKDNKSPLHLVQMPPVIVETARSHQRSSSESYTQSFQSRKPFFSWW
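Compounds are screened against recombinant PI4K2A using PI as substrate and ATP, the latter dispensed at 300 microM. Reactions run one hour at ambient temperature before ADP-Glo detection; full inhibition defined by wells lacking enzyme.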
PI5P4K alpha inh: blocks human PI5P4K alpha kinase activity | hit rate 1.2% among 330,000 | max response, % | PI5P4Kalpha enzyme, ADP-Glo luminescence, 60 min; active compounds read low | P48426; active = max response of -50% or lower; inconclusive = between -30% and -50%; inactive = -30% or higher; note: value at the top dose of about 77 µM
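Reactions run in 0.038 M HEPES pH 7.4, 0.28 mM EGTA, 0.1% CHAPS and 5% DMSO, with PI5P4Kalpha, substrate, compound and 5 microM ATP final, one hour at room temperature. Readout is ADP-Glo luminescence.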
CtBP-E1A inh: inhibitors of CtBP/E1A interaction | AlphaScreen GST-E1A/His-CtBP binding, 1536-well; active compounds read low | activity change, % (no concentration beside the values) | hit rate 0.49% among 340,000 | AID 651724
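Protein mix (5X: 125 nM each GST-E1A, His-CtBP) was incubated with pinned compound 2 h at 37 deg C in dark, in 50 mM Tris pH 8.0 buffer with 300 mM NaCl. Glutathione donor and nickel acceptor beads followed; AlphaScreen signal read after 1 h.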
The depositor's hits bear a star; ! = not confirmed by another sample. Cut-off read from the data, not from the text of the source, unless noted: active = activity change below about -65%; inconclusive = mostly about -30% to -63%; inactive = weaker than that. Unless noted, % is set by controls: 0 for no effect and ±100 for the full control effect.

What do the screens show for `Cc1cccc(OCC(=O)NCC2(N3CCN(C)CC3)CCCCC2)c1C`?
PI4K2A block: -6.1

How did Cc1cc(OC(C)C(=O)NCCN2CCOCC2)c2c(C)c(C)c(=O)oc2c1 (stereo unspecified) do in these assays?
Six1-Eya2 inh: 5.0; Akt phos inh: inactive; PI4K2A block: -0.6; PI5P4K alpha inh: 9.6; CtBP-E1A inh: -0.5

How did O=C(CSc1nnc(SCc2ccccc2)s1)N/N=C/C=C/c1ccccc1[N+](=O)[O-] do in these assays?
Six1-Eya2 inh: -13.8; Akt phos inh: inactive; PI4K2A block: 1.2; PI5P4K alpha inh: -0.4; CtBP-E1A inh: -8.9

What do the screens show for `O=C(Nc1ccccc1Br)C1CC(=O)N(c2ccc3c(c2)OCCO3)C1` (stereo unspecified)?
Six1-Eya2 inh: 7.4; Akt phos inh: inactive; PI4K2A block: 4.0; PI5P4K alpha inh: -9.2; CtBP-E1A inh: -5.0

Results for CCCS/C(N)=N/N=C/c1cc(C)ccc1O ?
Six1-Eya2 inh: -7.3; PI4K2A block: -5.1; PI5P4K alpha inh: 14.1; CtBP-E1A inh: -23.1

Results for COc1ccc(NC(=O)CC2C(=O)N(C)C(=S)N2CCc2ccccc2)cc1 (stereo unspecified) ?
Six1-Eya2 inh: 5.4; Akt phos inh: inactive; PI4K2A block: 0.0; PI5P4K alpha inh: 6.2; CtBP-E1A inh: 2.6

Results for CCCCCCCCSc1nnc2[nH]c(=O)cc(N)n12 ?
Six1-Eya2 inh: 29.6; Akt phos inh: inactive; PI4K2A block: 3.1; PI5P4K alpha inh: -50.5*; CtBP-E1A inh: 1.6

What do the screens show for `CC(=O)Oc1ccc2cc(-c3cccnc3)c(=O)oc2c1`?
Six1-Eya2 inh: -3.2; Akt phos inh: inactive; PI4K2A block: -8.2; PI5P4K alpha inh: 0.1; CtBP-E1A inh: -2.4

How did O=C(O)COc1ccc(/C=N/NC(=O)c2ccc(-c3csc(Nc4ccc(Cl)cc4)n3)cc2)cc1 do in these assays?
Six1-Eya2 inh: -22.7; Akt phos inh: inactive; PI4K2A block: -4.9; PI5P4K alpha inh: -69.2*; CtBP-E1A inh: 7.2

How did COc1ccc(-n2cccc2/C=C2\C(=N)N3N=C(c4ccco4)SC3=NC2=O)cc1 do in these assays?
Six1-Eya2 inh: -25.2; Akt phos inh: inactive; PI4K2A block: 0.0; PI5P4K alpha inh: -53.2*; CtBP-E1A inh: -10.1

What do the screens show for `COc1ccc(S(=O)(=O)N2CCOCC2)cc1NC(=O)CSc1n[nH]c(=O)n1C1CC1`?
Six1-Eya2 inh: -0.5; Akt phos inh: inactive; PI4K2A block: -1.8; PI5P4K alpha inh: 0.2; CtBP-E1A inh: -18.3

How did O=C1NN(c2ccc(Cl)c(Cl)c2)C(=O)/C1=C/c1ccc(-c2ccccc2C(=O)O)o1 do in these assays?
Six1-Eya2 inh: inconclusive; Akt phos inh: inactive; PI4K2A block: inconclusive; PI5P4K alpha inh: -58.3*; CtBP-E1A inh: -72.1*

What do the screens show for `Cc1ccc(NC(=O)CSc2nnc(C3CC3)n2C)cc1S(=O)(=O)N1CCCCC1`?
Six1-Eya2 inh: -7.0; Akt phos inh: inactive; PI4K2A block: -1.5; PI5P4K alpha inh: -0.6

What do the screens show for `O=C(NC(C(=O)N/N=C/c1cc([N+](=O)[O-])ccc1O)c1n[nH]c(=O)c2ccccc12)c1ccccc1` (stereo unspecified)?
Six1-Eya2 inh: -90.1*; Akt phos inh: inactive; PI4K2A block: -2.3; PI5P4K alpha inh: -26.1; CtBP-E1A inh: -87.8*

How did CCCC(=O)Nc1sc(C)c(C)c1C#N do in these assays?
Six1-Eya2 inh: 0.0; Akt phos inh: inactive; PI4K2A block: 3.9; PI5P4K alpha inh: 2.1; CtBP-E1A inh: 0.0

How did Cc1ccccc1S(=O)(=O)Cc1ccc(C(=O)N2CCN(c3cccc(C)c3C)CC2)o1 do in these assays?
Six1-Eya2 inh: -4.1; Akt phos inh: -110.8%*; PI4K2A block: -2.4; PI5P4K alpha inh: -1.4; CtBP-E1A inh: -3.7

Results for CC(=O)c1ccc(NC(=O)CSc2ccsc2[N+](=O)[O-])cc1 ?
Six1-Eya2 inh: 0.5; Akt phos inh: inactive; PI4K2A block: -20.0; PI5P4K alpha inh: -80.8*

Results for N=C1/C(=C\c2ccc(-c3cccc(C(=O)O)c3)o2)C(=O)N=C2SC=C(c3ccccc3)N12 ?
Six1-Eya2 inh: -14.8; Akt phos inh: inactive; PI4K2A block: -2.9; PI5P4K alpha inh: -98.2*; CtBP-E1A inh: inconclusive

How did Cc1c(CC(=O)NCC(=O)O)c(=O)oc2cc3occ(-c4ccccc4)c3cc12 do in these assays?
Six1-Eya2 inh: inconclusive; Akt phos inh: inactive; PI4K2A block: 5.8; PI5P4K alpha inh: -1.9; CtBP-E1A inh: 1.1

Results for CSc1ccc(S(=O)(=O)NCC(=O)OCC(=O)N2CCC(C)CC2)cc1[N+](=O)[O-] ?
Six1-Eya2 inh: -2.0; Akt phos inh: inactive; PI4K2A block: 6.4; PI5P4K alpha inh: -9.5; CtBP-E1A inh: 0.7

Compound activity from PubChem.
